Experimental data reported in ChEMBL document CHEMBL3988442, “University of Dundee, Small-Polar-MMV Screening Library” (2021).
Out of some 66,000 compounds screened, about 960 (1.5%) showed an effect of 50% or more. The list comes from a sample in which strong results are over-represented; it also holds similar structures and randomly drawn compounds.

Tested on: Trypanosoma brucei
Test: Trypanosoma brucei 72 hour study
Type: functional, organism-based
Parameters: scale not given: in the data most compounds retested in dose-response had high values

**Q.** How did the “Percent Effect” value (30 µM, 30.03 µM) turn out when `CC(C)CC1SCC(=O)Nc2c1cnn2C(C)C` (stereo unspecified) was run?
**A.** 38.7%

**Q.** `Cc1nn(-c2ncnc3[nH]cnc23)c2c1C(CC(C)C)CC(=O)N2` (stereo unspecified) was tested. Which “Percent Effect” value (30 µM, 30.03 µM) did it give?
**A.** 53.52%

**Q.** `Cc1ccc(-n2nc(C)c3c2NC(=O)CC3c2cnc(N)s2)cc1` (stereo unspecified) was tested. Which “Percent Effect” value (30.3 µM, […]) did it give?
**A.** 2.745%

**Q.** With `Cc1nn(-c2ncnc3[nH]cnc23)c2c1C(C(C)C)CC(=O)N2` (stereo unspecified) as the compound, how does the “Percent Effect” value (30 µM, 30.03 µM) read?
**A.** 16.15%

**Q.** With `Cc1nn(-c2ncnc3[nH]cnc23)c2c1C(C(C)(C)C)CC(=O)N2` (stereo unspecified) as the compound, how does the “Percent Effect” value (30 µM, 30.03 µM) read?
**A.** 101.7%

**Q.** How did the “Percent Effect” value (30.3 µM, […]) turn out when `CC[C@@H](CO)Nc1cc(-c2cn[nH]c2)ncn1` was run?
**A.** -17.33%

**Q.** For `CCN1CCCC(O)(c2nc(C)c(CCOc3ccccc3Cl)s2)CC1` (stereo unspecified), which “Percent Effect” value (30.3 µM, […]) is on record?
**A.** 33.23%

**Q.** `Cn1cc(C2CCCN2C(=O)c2cnc(C3CC3)s2)cn1` (stereo unspecified) was tested. Which “Percent Effect” value (30 µM, 30.03 µM) did it give?
**A.** -42.9%

**Q.** For `COCC1CN(C(=O)Nc2cc(Cl)cc(Cl)c2)CCO1` (stereo unspecified), which “Percent Effect” value (30.3 µM, […]) is on record?
**A.** -16.88%

**Q.** How did the “Percent Effect” value (30 µM, 30.03 µM) turn out when `Fc1cccc(N2CCCC3(CN(Cc4ccncc4)CCO3)C2)c1.O=C(O)C(F)(F)F.O=C(O)C(F)(F)F.O=C(O)C(F)(F)F` (stereo unspecified) was run?
**A.** 7.874%

**Q.** How did the “Percent Effect” value (30.3 µM, […]) turn out when `CS(=O)(=O)N1CCO[C@@H]2CN(C(=O)N3CCOCC3)CC[C@@H]2C1` was run?
**A.** -93.06%

**Q.** Which “Percent Effect” value (30 µM, 30.03 µM) does the source give for `COc1cc(C(=O)N(Cc2ccco2)C2CC2)cc(OC)c1OC` here?
**A.** -6.757%

**Q.** With `CCCc1cc(=O)[nH]c(-n2nc(-c3cccs3)cc2N)n1` as the compound, how does the “Percent Effect” value (30 µM, 30.03 µM) read?
**A.** -29.48%

**Q.** For `Nc1ncc(-c2ccc(Cl)cc2)c(C2CCCNC2)n1` (stereo unspecified), which “Percent Effect” value (30.3 µM, […]) is on record?
**A.** 28.09%

**Q.** With `O=C(NCCc1ccn(-c2ccc(F)cc2)n1)C1CCCOC1` (stereo unspecified) as the compound, how does the “Percent Effect” value (30.3 µM, […]) read?
**A.** 101.3%

**Q.** `CSCc1cc(F)ccc1CNC(=O)N1CCC(CO)CC1` was tested. Which “Percent Effect” value (30 µM, 30.03 µM) did it give?
**A.** -59.11%

**Q.** With `CSc1ccc(-c2nc(CN3CCC(CN)C3)c(C)o2)cc1` (stereo unspecified) as the compound, how does the “Percent Effect” value (30 µM, 30.03 µM) read?
**A.** 56.38%

**Q.** `Cn1cc(-c2csc(N3CCSCC3)n2)cn1` was tested. Which “Percent Effect” value (30 µM, 30.03 µM) did it give?
**A.** -20.97%

**Q.** For `CS(=O)(=O)N1CCC2(CC1)CN(CC1CCOC1)c1ccccc12.O=C(O)C(F)(F)F` (stereo unspecified), which “Percent Effect” value (30.3 µM, […]) is on record?
**A.** 18.78%

**Q.** How did the “Percent Effect” value (30.3 µM, […]) turn out when `Cc1cc(C(=O)N2CCc3nc(C4CCCN4)ncc3C2)cs1.Cl` (stereo unspecified) was run?
**A.** -23.19%

**Q.** For `Cc1nc(CN2CCCC(C)(CO)C2)no1` (stereo unspecified), which “Percent Effect” value (30 µM, 30.03 µM) is on record?
**A.** -41.91%

**Q.** Which “Percent Effect” value (30.3 µM, […]) does the source give for `CCn1nc(C)c2nc(C(C)C)nc(NCC(=O)N3CCOCC3)c21` here?
**A.** -23.63%

**Q.** `CN(C)c1ncc(C2Nc3cc(Cl)ccc3C3=NCCCN32)cn1.Cl` (stereo unspecified) was tested. Which “Percent Effect” value (30.3 µM, […]) did it give?
**A.** 62.93%

**Q.** `CC(C)CN1CCC(NC(=O)c2ccc(F)cc2I)CC1` was tested. Which “Percent Effect” value (30 µM, 30.03 µM) did it give?
**A.** 77.98%

**Q.** Which “Percent Effect” value (30 µM, 30.03 µM) does the source give for `CC(C)c1ncc2c(n1)CN(Cc1cccc3c1OCCO3)CC2` here?
**A.** 65.77%

**Q.** Which “Percent Effect” value (30.3 µM, […]) does the source give for `Fc1ccc(-c2nccnc2C2CCCNC2)cc1` (stereo unspecified) here?
**A.** -3.462%

**Q.** For `Cc1ccc(-c2nc(CNC(C)CCO)[nH]c2-c2ccccn2)cc1` (stereo unspecified), which “Percent Effect” value (30 µM, 30.03 µM) is on record?
**A.** -54.5%

**Q.** `COc1ccc2c(c1)c(-c1nc(C)ncc1CN)cn2C` was tested. Which “Percent Effect” value (30.3 µM, […]) did it give?
**A.** -32.27%

**Q.** With `COc1ccc(CN2CCC3(CCCN(c4ncc(F)cn4)C3)C2)cc1.O=C(O)C(F)(F)F` (stereo unspecified) as the compound, how does the “Percent Effect” value (30 µM, 30.03 µM) read?
**A.** 46.33%

**Q.** Which “Percent Effect” value (30.3 µM, […]) does the source give for `CN(C)S(=O)(=O)N1CCC(c2n[nH]cc2-c2ccnc(N)c2)C1` (stereo unspecified) here?
**A.** -8.179%

**Q.** `Cc1cc(F)cc2c(N3CCS(=O)(=O)CC3)c(C#N)cnc12` was tested. Which “Percent Effect” value (30.3 µM, […]) did it give?
**A.** 6.61%

**Q.** For `Cc1noc(C)c1CN1CCc2ncnc(-c3ccccc3)c2CC1.O=C(O)C(F)(F)F`, which “Percent Effect” value (30.3 µM, […]) is on record?
**A.** -55.88%

**Q.** With `CC(C)(C)n1ncc2c1CCCC2NCc1cccc2c1OCO2` (stereo unspecified) as the compound, how does the “Percent Effect” value (30 µM, 30.03 µM) read?
**A.** -18.28%

**Q.** Which results are given for `CC(C)(C)n1ncc2c1CCCC2NCc1cccc2c1OCCO2` (stereo unspecified)?
**A.** Percent Effect (10 µM): 0.9444%; Percent Effect (30.3 µM, […]): 51.24%

**Q.** Which “Percent Effect” value (30 µM, 30.03 µM) does the source give for `CCn1ncc2c1CCCC2NCc1cccc2c1OCCO2` (stereo unspecified) here?
**A.** 6.251%

**Q.** Which “Percent Effect” value (30.3 µM, […]) does the source give for `Cc1ccc(N2C[C@H](C)[C@]3(CCN(c4cccnc4)C3=O)C2)nn1.O=C(O)C(F)(F)F.O=C(O)C(F)(F)F` here?
**A.** -32.51%

**Q.** For `O=C(NC1CCCC1)[C@@H]1C[C@@H]2CCN(Cc3ccoc3)C[C@H]2O1.O=C(O)C(F)(F)F`, which “Percent Effect” value (30.3 µM, […]) is on record?
**A.** -88.78%

**Q.** For `Cc1nc(CN2CCO[C@@H]3CN(C(=O)CN(C)C)CC[C@@H]3C2)cs1`, which “Percent Effect” value (30 µM, 30.03 µM) is on record?
**A.** 8.371%

**Q.** Which “Percent Effect” value (30 µM, 30.03 µM) does the source give for `Cc1nc(CN2CCO[C@@H]3CN(C(=O)CC4CC4)CC[C@@H]3C2)cs1` here?
**A.** 61.23%

**Q.** `Cc1nc(CN2CCO[C@@H]3CN(C(=O)CC4CC4)C[C@@H]3C2)cs1.O=C(O)C(F)(F)F` was tested. Which “Percent Effect” value (30 µM, 30.03 µM) did it give?
**A.** 48.86%

**Q.** With `CCC(=O)N1CCC2(CC1)C(c1cccnc1)CC(=O)N2CCOC.O=C(O)C(F)(F)F` (stereo unspecified) as the compound, how does the “Percent Effect” value (30.3 µM, […]) read?
**A.** -33.93%

**Q.** Which “Percent Effect” value (30.3 µM, […]) does the source give for `CO[C@H]1CN(C(=O)c2cccnc2)[C@@H]2CCCO[C@H]12.O=C(O)C(F)(F)F` here?
**A.** -49.74%

**Q.** Which “Percent Effect” value (30 µM, 30.03 µM) does the source give for `COc1cc(CNCC(C)O)cc(Cl)c1OCc1ccc(C)cc1.Cl` (stereo unspecified) here?
**A.** 97.25%

**Q.** With `COc1cccc(CNC(C)C)c1OCc1ccc(C)cc1.Cl` as the compound, how does the “Percent Effect” value (30 µM, 30.03 µM) read?
**A.** -4.618%

**Q.** How did the “Percent Effect” value (30 µM, 30.03 µM) turn out when `CC(O)CNCc1ccc(OCc2ccc3c(c2)OCCO3)cc1.Cl` (stereo unspecified) was run?
**A.** -67.49%
